The record followed here is PubChem BioAssay.

Where “and” joins values, the source holds several entries; their conditions need not be identical. Equal entries are not always repeated. Calls of active or inactive are those of the source.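 Rule for the calls, unless noted: active = inhibition at or above 50% relative to wild type and mutant plate controls; inactive = inhibition below 50%.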

Assay [1] can be described thus: inhibitors of TNFa-induced NFkB p65 translocation, primary screen, imaging, HUVEC, MLSMR starter and 10KST1 sets (AID 438;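 active = inhibition above 20% together with a positive visual image hit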;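 note: compound added about 3h40 before a 20 min TNFalpha stimulation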;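 for inhibition: signal is the nuclear over cytoplasmic p65 intensity ratio per well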). Particulars: HUVEC TNFa-induced p65 nuclear translocation; cell count: measured here: nuclei count (cytotoxicity indicator), at 2.08 µM; inhibition: at 2 µM, stronger effect = higher value, 0% TNFa-plus-vehicle, 100% no-TNFa wells.
Assay [2] is described as follows: reduction of polyQ htt aggregates in cells – imaging, exon1htt(103Q)mCFP cells, high-content imaging, primary screen (AID 483;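 active = visual image review flags a hit and inhibition of aggregation exceeds 20%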;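 note: compound exposure lasted 3 days before fixation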;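 for nuclei count: percent of the per-plate median nuclei count of sample wells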). Particulars: exon1htt(103Q)mCFP cell line, aggregate imaging, at 2 µM; inhibition of aggregation: stronger effect = higher value; nuclei count: measured here: cell count, toxicity.
Assay [3] can be described thus: endothelial E-selectin expression blockers – imaging, HUVEC, immunofluorescence, MLSMR starter and 10KST1 sets, primary screen (AID 487;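 active = visually confirmed hit in the image check and inhibition above 20%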;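 for inhibition: signal is fraction of cell area covered by stained E-selectin grains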;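 for nuclei count: 100% = median nuclei count of all wells on the same plate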). Particulars: HUVEC TNFalpha-induced E-selectin immunofluorescence imaging, at 2 µM; inhibition: stronger effect = higher value; nuclei count: measured here: cell number, toxicity.
Assay [4] can be described thus: Primary imaging screen for DUSP6 inhibitors that restore phospho-Erk in transfected HeLa cells, chemical complementation (AID 609;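 active = compounds giving at least 50% inhibition in the cell-based MKP-3 phosphatase rescue imaging test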;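 for inhibition: phospho-Erk level distribution per well compared with pooled transfected vehicle control wells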). The conditions noted are these: HeLa MKP-3 transfected, phospho-Erk imaging KS statistic, at 10 µM, cells stimulated with TPA for 15 min.
Assay [5] concerns the target Dual specificity protein phosphatase 6 (Homo sapiens) (UniProt Q16828). The description is as above. The conditions noted are these: HeLa MKP-3 transfected, phospho-Erk imaging KS statistic; at 10 µM; stronger effect = higher value; cells stimulated with TPA for 15 min.
For assay [6], the target named is Voltage-gated potassium channel subunit beta-2 (Rattus norvegicus) (UniProt P62483). The assay is described as follows: inhibitors of rat Kvbeta2 reductase activity – biochemical, NADPH fluorescence, primary screen (AID 622;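 active = fluorescence slope higher than the sample average by over 3 SD, cut at about -0.22 in these data, passing the limit was not always enough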;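 note: slope of raw intensity against log time taken from 70 to 1610 s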). The conditions noted are these: recombinant KvBeta, 4-cyanobenzaldehyde reduction, at 10 µM, stronger effect = higher value.
Assay [7] shares this target. The experiment in a line: enhancers of rat Kvbeta2 NADPH turnover – biochemical, NADPH fluorescence, primary screen (AID 623;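 active = NADPH fluorescence slope more negative than the mean of all samples by about 3 SD, 99.7% confidence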;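 note: fluorescence intensity change per second fitted from 20 to 320 s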). The conditions noted are these: Recombinant KvBeta, NADPH fluorescence decrease slope, 10 min; at 10 µM; stronger effect = lower value.
Assay [8] addresses Alpha-2C adrenergic receptor (Homo sapiens) (UniProt P18825). The experiment in a line: compounds altering alpha2C-coupled GIRK flux – cell-based, HEK293 alpha2C/GIRK1/2, thallium flux, primary screen (AID 624;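 active = fluorescence slope after compound addition differing from the mean of all screened samples at 99.7% confidence, in either direction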;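 note: slope of fluorescence ratio to pre-addition baseline per second over 15 to 24 s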). The conditions noted are these: thallium flux BTC fluorescence, at 10 µM, actives lie on both sides.
A short description of assay [9]: inhibitors of larval lipid processing in zebrafish, primary screen, whole organism, PED6 fluorescence, gall bladder and intestine (AID 686;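 active = a full or partial loss of lipid-probe fluorescence in the fish gall bladder, intestine or both, judged by eye; inactive = no fluorescence loss, or compound toxic to the fish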;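 note: larvae 5 to 7 days old with five fish per well; signal comes from phospholipase A2 cleavage of quenched PED6 carried via bile; overnight exposure to compound and PED6 before scoring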). Particulars: Zebrafish larvae PED6 lipid processing, fluorescence scoring; screened at 20 µM (by protocol).
Assay [10] is described as follows: loss of swimming-algae plug formation – whole organism, Chlamydomonas reinhardtii, WT vs cilia-less mutant, absorbance, 96-well, primary screen (AID 463189).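 Note: 0% = wild type cc124 cells in DMSO and 100% = ciliumless bld1 mutant cells.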 The conditions noted are these: Chlamydomonas reinhardtii gravitaxis, OD600 absorbance, 2 days; at 10 µM; stronger effect = higher value.
A short description of assay [11]: blockers of RIG-like receptor reporter activation – cell-based, Sendai virus stimulus, luciferase, 10K MLSCN set, TLR/RLR signaling modifier project, primary screen (AID 602276;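 active = inhibition at or above 50% at 10 µM; inactive = inhibition below 50%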;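 note: firefly luciferase from ISG56 promoter only with Renilla not read in this screen; 0% = Sendai virus plus DMSO and 100% = medium plus DMSO without virus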). The conditions noted are these: HEK293 RL24 IRF3 luciferase reporter, at 10 µM, stronger effect = higher value. On the technique in general: In a reporter assay the amount or activity of a reporter protein is the signal.

Assay [12] can be described thus: TLR3 IRF3 reporter activation blockers – cell-based, poly I:C stimulus, luciferase, 10K MLSCN set, primary screen (AID 602277;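 active = inhibition of the reporter signal at or above 50%; inactive = inhibition below 50%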). Particulars: HEK293-TLR3 RL24 IRF3 luciferase reporter, at 10 µM, stronger effect = higher value.
Where [13] appears, read: measured here: cell density z-score.
Setting [14] is: measured here: nuclear c-Myc green intensity z-score.
Where [15] appears, read: measured here: nuclear pErk red intensity z-score, stronger effect = higher value.

Dual specificity protein phosphatase 6 (Homo sapiens), sequence (Q16828 whole entry, looked up): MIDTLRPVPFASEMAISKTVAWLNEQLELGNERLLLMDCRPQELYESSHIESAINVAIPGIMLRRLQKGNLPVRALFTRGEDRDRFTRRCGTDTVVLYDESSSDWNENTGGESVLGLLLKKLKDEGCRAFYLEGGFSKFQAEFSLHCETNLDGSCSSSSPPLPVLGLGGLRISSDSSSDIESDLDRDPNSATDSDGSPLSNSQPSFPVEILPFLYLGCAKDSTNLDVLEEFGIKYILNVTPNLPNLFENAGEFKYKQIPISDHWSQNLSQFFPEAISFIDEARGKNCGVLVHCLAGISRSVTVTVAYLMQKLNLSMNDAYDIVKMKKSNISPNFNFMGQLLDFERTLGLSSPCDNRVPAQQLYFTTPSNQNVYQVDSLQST
Alpha-2C adrenergic receptor (Homo sapiens), sequence (P18825 whole entry, looked up): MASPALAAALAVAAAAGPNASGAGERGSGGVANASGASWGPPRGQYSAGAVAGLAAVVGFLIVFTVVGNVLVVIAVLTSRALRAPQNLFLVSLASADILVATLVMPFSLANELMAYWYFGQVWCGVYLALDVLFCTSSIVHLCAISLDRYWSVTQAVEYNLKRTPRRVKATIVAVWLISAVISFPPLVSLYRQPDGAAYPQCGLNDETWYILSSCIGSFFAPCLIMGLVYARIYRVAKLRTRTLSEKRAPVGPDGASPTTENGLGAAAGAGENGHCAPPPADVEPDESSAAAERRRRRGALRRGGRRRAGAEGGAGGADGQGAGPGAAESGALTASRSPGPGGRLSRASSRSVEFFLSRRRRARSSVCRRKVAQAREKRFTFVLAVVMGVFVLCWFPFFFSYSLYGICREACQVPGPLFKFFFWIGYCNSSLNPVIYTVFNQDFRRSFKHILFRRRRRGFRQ
Voltage-gated potassium channel subunit beta-2 (Rattus norvegicus), sequence (P62483 whole entry, looked up): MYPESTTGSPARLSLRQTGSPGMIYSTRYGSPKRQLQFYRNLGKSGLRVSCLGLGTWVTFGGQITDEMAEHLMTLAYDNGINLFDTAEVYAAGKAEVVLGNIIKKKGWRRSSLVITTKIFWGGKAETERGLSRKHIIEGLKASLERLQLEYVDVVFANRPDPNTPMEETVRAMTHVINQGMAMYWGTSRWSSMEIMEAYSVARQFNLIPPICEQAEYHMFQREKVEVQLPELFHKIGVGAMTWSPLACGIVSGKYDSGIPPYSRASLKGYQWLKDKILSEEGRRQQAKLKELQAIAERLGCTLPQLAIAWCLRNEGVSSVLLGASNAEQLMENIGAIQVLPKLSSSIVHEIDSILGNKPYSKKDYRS

Broadly, the inhibition is the relative decrease from the control value, in per cent. In the case of `Nc1nc2ccc(OC(F)(F)F)cc2s1`, the cell count in [1] was found to be 540. Also, the inhibition in assay [1] was -0.5% (inactive); in assay [3], -27.8% (inactive); in [5], 36.7% (inactive); in [10], 4.87% (inactive) and -11.8% (inactive); in assay [11] it was -14.6% (inactive); in assay [12], -58.1% (inactive). Also, the inhibition of aggregation in [2] is -1.7% (inactive). The results for the nuclei count in assay [2] and in [3] were 86.1% and 107%, respectively. Further, the z-score is 2.05 in assay [4] (setting [13]), -1.62 in [4] (setting [14]) and -0.877 in assay [4] (setting [15]). Further, in [6], the fluorescence slope is -0.427 (inactive). In addition, the NADPH fluorescence slope in assay [7] is 2.4e-05 (inactive). Moreover, the slope in assay [8] was 0.00474 (inactive). The molecule was called inactive in assay [9].

In the case of `CCCCC[C@H](O)/C=C/[C@H]1C=CC(=O)[C@@H]1C/C=C\CCCC(=O)O`, in assay [1], the cell count came to 543. Besides, the inhibition in assay [1] is -11.1% (inactive); in [3] it was -33.9% (inactive); in assay [5] it was 7.39% (inactive); in assay [10], 5.58% (inactive); in assay [11], -2.27% (inactive); in assay [12] it was 25% (inactive). Also, the inhibition of aggregation in assay [2] was 16% (inactive). Also, the nuclei count in assay [2] amounted to 84.8%; in assay [3] it was 110%. In addition, the z-score is 1.78 in [4] (setting [13]), -0.725 in [4] (setting [14]) and -0.854 in assay [4] (setting [15]). Also, the fluorescence slope in assay [6] is -0.458 (inactive). For the same molecule, the NADPH fluorescence slope in assay [7] is -5.4e-05 (inactive). Moreover, in assay [8], the slope is 0.00837 (inactive). The molecule was classed as inactive in assay [9].

For `CC1(C)CC(=O)C=C(NCc2ccncc2)C1`, the cell count in [1] stood at 623. Further, the inhibition is -5.3% (inactive) in assay [1]; -98.8% (inactive) in assay [3]; 13.9% (inactive) in assay [5]; -8.68% (inactive) in [10]; -0.503% (inactive) in assay [11]; 44.9% (inactive) in assay [12]. For the same molecule, the inhibition of aggregation in assay [2] was -13.1% (inactive). For the same molecule, the nuclei count came to 100% in [2] and 122% in assay [3]. Besides, the z-score in [4] (setting [13]) was 1.78; in [4] (setting [14]), -0.484; in assay [4] (setting [15]), -1.6. Further, the fluorescence slope in assay [6] was -0.497 (inactive). The NADPH fluorescence slope in assay [7] is -3.5e-05 (inactive). Further, the slope in assay [8] is 0.00534 (inactive). Moreover, in assay [9], the result was inactive.

Regarding `Cc1cc(C)nc(NC(=O)c2ccc(OC(C)C)cc2)n1`, the cell count in assay [1] amounted to 520. The inhibition was -2.7% (inactive) in assay [1]; -53% (inactive) in assay [3]; 17% (inactive) in assay [5]; -2.45% (inactive) in assay [10]; -1.16% (inactive) in assay [11]; -12.9% (inactive) in assay [12]. In addition, the inhibition of aggregation in [2] was -1.7% (inactive). Further, the nuclei count in [2] was 110%; in assay [3], 123%. The z-score is 0.524 in [4] (setting [13]), 1.41 in assay [4] (setting [14]) and -0.231 in assay [4] (setting [15]). Further, the fluorescence slope in assay [6] is -0.449 (inactive). Moreover, the NADPH fluorescence slope in assay [7] is -4.9e-05 (inactive). The slope in assay [8] is 0.00572 (inactive). The outcome in assay [9] was inactive.

As for `CCCSc1ccc2nc(NC(=O)OC)[nH]c2c1`, the cell count in assay [1] is 574. For the same molecule, the inhibition in assay [1] was 3% (inactive); in assay [3], -115% (inactive); in [5], -5.24% (inactive); in assay [10], -13.8% (inactive); in [11], 26.9% (inactive); in [12] it was -19.4% (inactive). The inhibition of aggregation in [2] is -22.3% (inactive). Further, the nuclei count stood at 15.7% in assay [2] and 123% in assay [3]. Also, the z-score in assay [4] (setting [13]) was found to be 0.0938; in [4] (setting [14]), 0.921; in assay [4] (setting [15]), 0.811. Besides, in [6], the fluorescence slope is -0.486 (inactive). In addition, in assay [7], the NADPH fluorescence slope was -8.1e-05 (inactive). Besides, the slope in assay [8] was 0.00562 (inactive). Further, in assay [9], the result was inactive.
